Measurements taken from PubChem BioAssay (NCATS).
Inconclusive results are not listed. The source made the active and inactive calls. The call rests on the fitted dose curve; in most records, active means well fitted inhibition curve with a large enough effect; inconclusive means small, poorly fitted or top-dose-only effect; inactive means flat fitted curve, though single readings scatter.

Experiments:
Assay in all cases: qHTS profiling for inhibitors of Plasmodium falciparum proliferation (AID 504749); further: nearly all actives have a fitted effect of over 60% in size
Conditions in all cases: P. falciparum in erythrocytes, SYBR Green DNA, 72 h; series mostly up to 28.7 µM
[1] = system: 3D7
In short: (§1)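 Three-day growth assay of blood-stage parasites in erythrocytes (0.3% parasitemia, 2.5% hematocrit) at 37 C, 5% CO2, quantified by SYBR Green DNA staining after overnight detergent lysis.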

[2] = system: AS120
In short: as §1

[3] = system: ATS189
In short: as §1

[4] = system: CP185
In short: as §1

[5] = system: CP191
In short: as §1

[6] = system: CP192
In short: as §1

[7] = system: CP194
In short: as §1

[8] = system: CP201
In short: as §1

[9] = system: CP203
In short: as §1

[10] = system: CP247
In short: as §1

[11] = system: CP286
In short: as §1

[12] = system: CP291
In short: as §1

[13] = system: DFO2036
In short: as §1

[14] = system: DIV14
In short: as §1

[15] = system: DIV17
In short: as §1

[16] = system: GB4
In short: as §1

[17] = system: P94_40
In short: as §1

[18] = system: PC49
In short: as §1

[19] = system: TAB109
In short: as §1

[20] = system: TAB113
In short: as §1

Measured: Potency

CC(=O)[C@H]1CC[C@H]2C3CC=C4C[C@@H](O)CC[C@]4(C)C3CC[C@]12C (stereo not given in full)
inactive: [1] | [2] | [3] | [4] | [5] | [6] | [7] | [8] | [9] | [10] | [11] | [12] | [13] | [14] | [15] | [16] | [17] | [18] | [19] | [20]
